Source: PubChem BioAssay
KDM5B inhibitor: KDM5B demethylase inhibition; 220,000 tested, 2.6% active; Potency, µM (titrated, usually from 57.7 µM), actives largely listed as inhibitors; AID 1347165; KDM5B demethylase, FDH-coupled NADH fluorescence (FDH is formaldehyde dehydrogenase); active = well fitted inhibition curve with a large enough effect; also: 0% is about no effect; nearly all actives have a fitted effect of over 70% in size
Target sequence (Q9UGL1 whole entry, looked up): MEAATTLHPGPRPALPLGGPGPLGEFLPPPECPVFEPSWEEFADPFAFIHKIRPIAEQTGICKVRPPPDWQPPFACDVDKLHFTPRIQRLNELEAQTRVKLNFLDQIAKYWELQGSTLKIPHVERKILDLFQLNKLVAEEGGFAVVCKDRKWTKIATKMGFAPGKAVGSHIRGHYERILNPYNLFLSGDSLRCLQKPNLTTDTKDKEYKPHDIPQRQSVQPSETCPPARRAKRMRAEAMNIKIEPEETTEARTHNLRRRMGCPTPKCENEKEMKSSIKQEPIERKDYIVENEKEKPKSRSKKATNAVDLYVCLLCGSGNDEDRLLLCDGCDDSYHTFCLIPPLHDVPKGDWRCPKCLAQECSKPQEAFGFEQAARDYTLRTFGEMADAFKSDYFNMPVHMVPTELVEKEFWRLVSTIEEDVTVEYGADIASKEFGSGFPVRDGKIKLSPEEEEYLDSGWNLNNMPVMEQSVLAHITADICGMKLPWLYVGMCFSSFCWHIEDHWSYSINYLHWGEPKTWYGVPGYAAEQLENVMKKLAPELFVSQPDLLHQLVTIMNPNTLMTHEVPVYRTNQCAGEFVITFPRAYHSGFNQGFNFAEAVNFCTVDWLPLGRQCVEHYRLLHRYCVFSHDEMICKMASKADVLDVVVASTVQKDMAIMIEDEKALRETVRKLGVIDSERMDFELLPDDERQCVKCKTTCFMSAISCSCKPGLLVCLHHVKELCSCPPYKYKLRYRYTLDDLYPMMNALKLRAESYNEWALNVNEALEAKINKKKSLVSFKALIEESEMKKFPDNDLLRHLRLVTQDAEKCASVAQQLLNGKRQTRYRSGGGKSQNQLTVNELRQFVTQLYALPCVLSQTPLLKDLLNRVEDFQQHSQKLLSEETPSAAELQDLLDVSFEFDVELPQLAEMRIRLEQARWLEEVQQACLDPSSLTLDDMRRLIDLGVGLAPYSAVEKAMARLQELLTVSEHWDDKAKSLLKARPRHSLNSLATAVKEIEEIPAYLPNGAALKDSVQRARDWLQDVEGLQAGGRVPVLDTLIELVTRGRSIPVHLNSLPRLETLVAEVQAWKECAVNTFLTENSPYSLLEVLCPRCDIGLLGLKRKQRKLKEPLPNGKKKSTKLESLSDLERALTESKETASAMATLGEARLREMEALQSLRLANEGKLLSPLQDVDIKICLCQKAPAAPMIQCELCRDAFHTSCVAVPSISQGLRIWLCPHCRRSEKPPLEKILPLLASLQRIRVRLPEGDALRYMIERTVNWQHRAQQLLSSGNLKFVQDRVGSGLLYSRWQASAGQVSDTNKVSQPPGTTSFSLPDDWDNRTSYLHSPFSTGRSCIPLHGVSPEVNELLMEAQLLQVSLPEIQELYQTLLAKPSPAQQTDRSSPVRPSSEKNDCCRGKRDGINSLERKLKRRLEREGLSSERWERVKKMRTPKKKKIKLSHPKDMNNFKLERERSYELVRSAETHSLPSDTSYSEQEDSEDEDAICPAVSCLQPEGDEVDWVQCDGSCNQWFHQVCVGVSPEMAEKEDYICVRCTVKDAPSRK
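Measured: NADH fluorescence change, 30 min, RT. System: KDM5BΔAP 200 nM final, H3K4me3 peptide, α-KG, Fe(II), ascorbate, NAD⁺ plus FDH, pH 7.5 HEPES. Compounds: titrated, 10 min pre-incubation with enzyme.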
The depositor's hits bear a star; i = inactive. The entries come from a sample that favours hits as a whole. Potency is read from the fitted curve at half-maximal effect.

SMILES | KDM5B inhibitor
O=C1CC2(CCN(Cc3ccc(F)cc3)CC2)Oc2cc(Cl)ccc21 | i
CC(C)c1ccc(NC(=O)[C@@H]2COCC(=O)N2Cc2ccccc2)cc1 | i
CCCCNc1nnc(SCc2ncc(-c3ccccc3)o2)s1 | i
c1ccc(-c2cc3c(cn2)CN(Cc2c[nH]c4ccccc24)CCN3)cc1 | i
CCc1ccccc1NC(=O)C1c2ccccc2C(=O)N(CCOC)C12CCCCC2 (centres undefined) | i
CCc1nc2nccc(-c3ccc4c(c3)OCCCO4)n2n1 | 28µM*
CC(=O)N1N=C(c2cc(Cl)ccc2Cl)CC1c1ccc2nccnc2c1 (centres undefined) | i
CC(C)(CO)C(O)C(=O)NCCCS(=O)(=O)O (centres undefined) | i
Cc1noc(C)c1-c1cc2c(c(-c3cccnc3)c1)C(=O)N(C)C2 | i
O=C(CCC1CCCC1)N1CCCCCC1c1nc(-c2ccncc2)no1 (centres undefined) | i
Cn1c(=O)c2c(ncn2CC(=O)Nc2ccc3c(c2)OC2(CCCCC2)O3)n(C)c1=O | i
CCOC(=O)NC(CNC(=O)CSc1ccccc1)CC(C)C (centres undefined) | i
COC(=O)c1ccc(NC(=O)Cn2ccn3nc(-c4ccc(OC)cc4)cc3c2=O)cc1 | i
Cc1cc(C)cc(NC(=O)C2CCCN2c2ncnc3ccccc23)c1 (centres undefined) | i
COc1ccc(-c2ccc3nnc(CNC(=O)c4ccccc4F)n3n2)cc1 | 28µM*
CC(=O)Nc1cccc(NC(=O)C(=O)c2cn(CC(=O)N3CCOCC3)c3ccccc23)c1 | i
O=C1CC2(CCN(C(=O)c3ccccc3F)CC2)Oc2ccccc21 | 25µM*
NCc1cccc(-c2ccc3c(c2)C(=O)N2CC[C@H](NC(=O)NC4CCCCC4)[C@H]2C(=O)N3)c1 | i
O=S(=O)(c1ccc(F)cc1)N1CCCN(c2nccc(C(F)(F)F)n2)CC1 | i
Cn1c(C(=O)NCC2CC2)nc2nc(-c3ccccc3)c(Cl)cc21 | 40µM*
O=C(Cn1ccn2nc(-c3ccc4c(c3)OCO4)cc2c1=O)NCc1ccc(Cl)cc1 | i
c1cc(-c2cn[nH]c2)ccn1 | i
CCOc1nccn2c(-c3ccc(CNC(=O)Cn4cnnn4)cc3)cnc12 | 40µM*
COC(=O)c1[nH]c2ccccc2c1NC(=O)CCN1CCCCC1 | i
CCCc1cc(C(=O)N[C@H](c2ccccn2)C2CC(O)C2)cs1 (some centres undefined) | i
SMILES | KDM5B inhibitor
Cc1ccc(C)c(-c2cc3c(=O)n(CCNC(=O)c4c(F)cccc4Cl)ccn3n2)c1 | i
CC(C)(Oc1nn(CCN2CCOCC2)c2ccccc12)C(=O)NCCOc1ccccc1 | i
O=C(N[C@H]1CO[C@H]2[C@@H]1OC[C@H]2OCc1ccccc1)c1ccccc1 | i
Clc1ccc(-c2cc3c(cn2)CN(Cc2ccncc2)CCN3)cc1 | 32µM*
COc1cc(/C=N/O)cc(I)c1O | i
CCOc1cccc(CNC(=O)c2cc3c(N4CCCC4)nc(C)cn3n2)c1 | i
S=C(NCCCCc1ccccc1)Nc1cccc(Cl)c1Cl | i
CC(C)(C)c1noc(CN2CCN(C(=O)c3cccs3)CC2)n1 | i
Cc1cccc(Nc2nc(C(=O)N3CCC(C)CC3)cs2)c1 | i
CCc1cccc(NC(=O)N2CCC(OC3CCN(S(C)(=O)=O)CC3)CC2)c1 | i
NCCc1ccc(CN2C[C@@H]3CC[C@H](C2)N(Cc2ccccc2)C3)cc1 | i
CN(C)c1cccc(C(=O)NNC(=O)c2ccc(CSc3ccc(Cl)cc3)cc2)c1 | i
CC1=C(C(=O)Nc2ccc(C)cn2)C(c2ccc(N(C)C)cc2)C2=C(CCCC2=O)N1 (centres undefined) | i
COc1ccc(S(=O)(=O)N2CCC(C(=O)Nc3ccccc3Cl)CC2)c2cccnc12 | i
CCCn1nc(S(=O)(=O)N2CCCC2)c(C(=O)OCC)c1C | i
Cc1cn2nc(C(=O)NCc3cccc(C(F)(F)F)c3)cc2c(N2CCSCC2)n1 | 28µM*
COc1ccc(C(=O)N2CCC3(CC2)CC(=O)N(c2ccccc2)c2ccccc2O3)cc1 | i
CCNc1nc(SCC(=O)NC)nc2ccccc12 | i
O=C(NCC1Cn2cccc2C(=O)N1Cc1ccccc1)C1CC1 (centres undefined) | i
COc1ccc(C(=O)NCCc2cn3ccccc3n2)cc1 | i
COc1ccc2c(c1)CCc1c-2n[nH]c1C(=O)N1CCc2c(nc3cc(-c4ccccc4)[nH]n3c2=O)C1 | 16µM*
c1ccc(CSc2nc3ncccc3[nH]2)cc1 | i
C=CC#CC[N+](CC)(CC)CC#Cc1ccccc1 | i
Cc1ccccc1CN1Cc2nc(-c3cccc(C(N)=O)c3)ccc2OCC1=O | 32µM*
Cc1cn2nc(C(=O)N3CCC(C)CC3)cc2c(N(C)Cc2ccccc2)n1 | 28µM*
SMILES | KDM5B inhibitor
Cc1noc(C)c1CCC(=O)N[C@@H]1CCOC[C@H]1Oc1ccccn1 | i
CC(C)CCn1cnc2c1c(=O)n(CC(=O)N1CCCc3ccccc31)c(=O)n2Cc1ccccc1 | i
Cc1nc(-c2ccccc2F)sc1C(=O)NC1C=CS(=O)(=O)C1 (centres undefined) | i
Cc1cc(C)c(S(=O)(=O)c2nnn3c2nc(NCCCOC(C)C)c2ccccc23)c(C)c1 | i
Cc1cc(CS(=O)(=O)Cc2cccc(Cl)c2)no1 | i
COc1ccc2[nH]c(=O)c(CCC(=O)O)cc2c1 | 28µM*
CC(C)CN1CCN(c2nc3c(c(=O)[nH]c(=O)n3C)n2CCc2ccccc2)CC1 | i
Cn1cccc1CNC(=O)C1c2ccccc2C(=O)N(C2CCCCC2)C12CCCC2 (centres undefined) | i
CCc1noc(-c2nc(-c3ccc(OC)cc3)no2)n1 | i
CNC(=O)C1CCN(C(=O)c2ccc3[nH]c(C)c(C)c3c2)CC1 | i
CC(=O)Nc1cccc(-c2cc(C(=O)NCc3c(C)cc(C)[nH]c3=O)c3c(c2)N(C(C)C)CCO3)c1 | 28µM*
Cc1ccc(-c2cccc(C=O)c2)cc1Cl | i
COc1ccc(CCC(=O)N2CCC3(CC2)NC(=O)N(c2cccc(F)c2)N3)cc1 | i
COc1ccc(-c2nc(-c3c(C)noc3C)cc3[nH]c(C)cc23)cn1 | 35µM*
CC(C)(C)c1ccc(C2(C)NC(=O)N(Cc3coc(-c4cccs4)n3)C2=O)cc1 (centres undefined) | i
CCc1ccc(N2CC(c3nc4ccccc4n3CC(=O)N3CCC(C)CC3)CC2=O)cc1 (centres undefined) | i
CCC(O)CNc1ccc(-c2nc(COC)no2)cn1 (centres undefined) | 32µM*
CCCn1nc(C(=O)OCC(=O)Nc2ccc(C)c(C)c2)c2ccccc2c1=O | i
Cc1cc2ccccc2n1CC(=O)NC1CCN(C(C)(C)C)CC1 | i
Cc1ccc(Br)c(C(=O)NCc2ccnc3[nH]ccc23)c1 | i
Cc1cc(C)c(CNC(=O)c2nc(-c3ccc(CO)cc3)cc3c2ccn3C)c(=O)[nH]1 | 35µM*
CN1N=C(C(=O)N2CCc3c(nc(-c4ccncc4)[nH]c3=O)C2)CCC1=O | i
Cc1c(B2OC(C)(C)C(C)(C)O2)cnn1C | i
Cn1ncc(N2CCC(CNC(=O)c3cccc4ccnn34)C2)cc1=O (centres undefined) | 28µM*
COc1cc(NC(=O)C(Cc2ccccc2)n2c(=O)[nH]c3ccccc3c2=O)cc(OC)c1 (centres undefined) | i
COc1cc(OC)cc(-c2onc(C)c2C(=O)NCCCOC(C)C)c1 | i
O=C(OC(C(=O)NC1CC1)c1ccccc1)c1n[nH]c(=O)c2ccccc12 (centres undefined) | i
COc1ccc(C(=O)NC(C)c2nncn2C)cc1OC1CCN(C(C)=O)CC1 (centres undefined) | i
